Outcome and Potency data for six compounds are collected here from PubChem BioAssay (Tox21).

Assay [1] can be described thus: qHTS assay to identify small molecule agonists of the vitamin D receptor (VDR) signaling pathway - cell viability counter screen (AID 743224). Also: series mostly up to about 63 µM; nearly all actives have a fitted effect of over 50% in size. Put shortly:
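Viability is measured in the same wells as the VDR-bla reporter assay: after 16 h compound treatment and 2 h substrate loading, CellTiter-Glo is added and luminescence read 30 min later.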
Background: In qHTS, concentration-response curves come from the screen itself.

Assay [2] is described as follows: qHTS assay to identify small molecule antagonists of the vitamin D receptor (VDR) signaling pathway - cell viability counter screen (AID 743225). Also: nearly all actives have a fitted effect of over 50% in size. Put shortly: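 HEK293T VDR-bla; cpd + 1a,25-(OH)2D3 3 nM final, 16 h 37C/5% CO2; B/G FRET substrate 2 h RT; then CellTiter-Glo 30 min RT, luminescence.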
Assay [3] is described as follows: qHTS assay to identify small molecule agonists of the NFkB signaling pathway (AID 1159509; active = well fitted curve in the direction sought with a large enough effect in the signal ratio in the repeat runs, not every such curve was filed as active; the % refers to the signal ratio; also: series mostly up to about 61 µM). Put shortly:
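NFkB-bla ME-180 cells carry a beta-lactamase reporter under an NF-kB response element. They were plated overnight, then exposed to compounds for 5 h at 37 C. Read-out is LiveBLAzer FRET after 1.5 hr at room temperature (405 nm excitation; 460/530 nm emission).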

Assay [4] in a line: qHTS assay to identify small molecule agonists of the NFkB signaling pathway - cell viability counter screen (AID 1159515; calls by dose curve; also: series mostly up to about 61 µM; nearly all actives have a fitted effect of over 55% in size). Put shortly:
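Multiplexed viability readout: after the 5 hr compound exposure and 1.5 hr FRET substrate step, CellTiter-Glo reagent went into the same NFkB-bla ME-180 wells; ATP luminescence was measured after 30 min at room temperature.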

Assay [5] can be described thus: qHTS assay to identify small molecule agonists of the endoplasmic reticulum stress response signaling pathway (AID 1159516; active = well fitted activation curve with a large enough effect in the signal ratio in the repeat runs, not every such curve was filed as active; the % refers to the signal ratio). The method in brief:
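Tox21 10K library screened in quantitative HTS format on ESRE-bla HeLa cells, a beta-lactamase reporter under ER stress response element control; 5 hr treatment, FRET read.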

The nature of assay [6]: qHTS assay to identify small molecule agonists of the endoplasmic reticulum stress response signaling pathway - cell viability counter screen (AID 1159517; calls by dose curve; also: series mostly up to about 61 µM; nearly all actives have a fitted effect of over 50% in size). Put shortly:
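CellTiter-Glo was added to wells already read for beta-lactamase FRET, and luminescence was recorded 30 min later. Cells: ESRE-bla HeLa, 1,500 per well, compound exposure 5 hr at 37 C.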

The nature of assay [7]: qHTS assay to identify small molecule antagonists of the retinoid-related orphan receptor gamma (ROR-gamma) signaling pathway - cell viability counter screen (AID 1159520). Also: nearly all actives have a fitted effect of over 50% in size. The method in brief: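 Tet-on ROR gamma CHO cells (1,000/well) were plated 4 hr, given compounds in DMSO for 2 hr at 37 C, then induced with 1 uM final doxycycline for 16 hr. Viability was read as ATP by CellTiter-Glo luminescence after 30 min.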

Assay [8] addresses Nuclear receptor ROR-gamma (Homo sapiens) (UniProt P51449). In words: qHTS assay to identify small molecule antagonists of the retinoid-related orphan receptor gamma (ROR-gamma) signaling pathway (AID 1159521). Put shortly:
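Cells were plated, rested 4 h at 37 C, exposed to compounds for 2 h, then given 1 uM final doxycycline hyclate to induce RORγ expression. After 16 h, ONE-Glo luminescence from the ROR response element reporter was measured.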

Assay [9] can be described thus: qHTS assay to identify small molecule agonists of the AP-1 signaling pathway - cell viability counter screen (AID 1159525; calls by dose curve; also: nearly all actives have a fitted effect of over 55% in size). Put shortly: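 ME-180 AP-1-bla, 2500 cells/well, Opti-MEM + 0.5% dialyzed FBS; overnight 37 °C; cpd 15-pt titration, 5 h 37 °C; CellTiter-Glo 30 min RT; luminescence read; normalised to TOAB and DMSO controls.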
Assay [10] in a line: qHTS assay to identify small molecule agonists of the AP-1 signaling pathway (AID 1159526; calls by dose curve).
The target in assay [11] is Retinoic acid receptor RXR-alpha (Homo sapiens) (UniProt P19793). Kind of assay: qHTS assay to identify small molecule agonists of the RXR signaling pathway (AID 1159527; calls by dose curve; also: nearly all actives have a fitted effect of over 35% in size). The method in brief: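 Cells plated at 2,000/well, rested 5 hr at 37 C, pin-dosed with DMSO compound solutions, incubated 16 hr, then loaded with B/G FRET substrate for 2 hr at RT before dual-emission fluorescence reading.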

Assay [12] is described as follows: qHTS assay to identify small molecule agonists of the RXR signaling pathway - cell viability counter screen (AID 1159529). Put shortly:
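Steps: seed RXR-alpha-UAS-bla HEK 293T cells in assay medium containing 2% charcoal-stripped FBS; incubate 5 hr; add compounds in DMSO; incubate 16 hr at 37 C; after the bla read, add CellTiter-Glo and read luminescence at 30 min.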

Assay [13] can be described thus: qHTS assay to identify small molecule antagonists of the retinoid acid receptor (RAR) signaling pathway - cell viability counter screen (AID 1159551). Also: nearly all actives have a fitted effect of over 35% in size. Put shortly:
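Cytotoxicity counter screen in C3RL4 cells: 6 h compound exposure with 1 uM retinol (final), viability from cellular ATP by luminescence.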

A short description of assay [14]: qHTS assay to identify small molecule antagonists of the retinoic acid receptor (RAR) signaling pathway (AID 1159552; also: nearly all actives have a fitted effect of over 50% in size). The method in brief:
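Retinol at 1 uM final stimulated RARE-luciferase expression in C3RL4 cells exposed to test compounds for 6 hr at 37 C. Reduced luminescence, read 30 min after detection reagent, indicated pathway antagonism.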

Assay [15] in a line: qHTS assay to identify small molecule agonists of the retinoic acid receptor (RAR) signaling pathway (AID 1159553). Also: potency is read from the fitted curve at half-maximal effect. Put shortly: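 Agonist activity was scored in C3RL4 cells bearing a retinoic acid response element luciferase construct. Cells were treated with compounds for 6 hr at 37 C, and luciferase signal was measured as luminescence.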
A short description of assay [16]: qHTS assay to identify small molecule antagonists of the estrogen related receptor (ERR) signaling pathway from Tox21 library - cell viability counter screen (AID 1224834). Also: nearly all actives have a fitted effect of over 30% in size. Put shortly: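 Cytotoxicity of test substances is gauged in the same ERR cells used for the antagonist screen, after 17.5 h of compound treatment at 37 C, by CellTiter-Fluor fluorescence measured after 30 min.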

Assay [17] deals with Luciferin 4-monooxygenase (Photinus pyralis) (UniProt P08659). In words: qHTS assay to identify small molecule inhibitors of firefly luciferase (AID 1224835). Also: nearly all actives have a fitted effect of over 25% in size. Also: potency is read from the fitted curve at half-maximal effect. Put shortly:
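Quantitative HTS format; KM concentrations of both substrates. Purified P. pyralis FLuc activity quantified from luminescence images.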

The nature of assay [18]: qHTS assay to identify small molecule agonists of the constitutive androstane receptor (CAR) signaling pathway - cell viability counter screen (AID 1224836). Also: series mostly up to about 92 µM; nearly all actives have a fitted effect of over 45% in size. The method in brief:
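Cells were seeded and incubated 4 hrs. Compounds were added across 15 concentrations together with PK11195 at 0.75 uM final. Plates were incubated 23 hrs at 37 C. CellTiter-Fluor was added and fluorescence measured.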

A short description of assay [19]: qHTS assay to identify small molecule antagonists of the constitutive androstane receptor (CAR) signaling pathway - cell viability counter screen (AID 1224837). Also: series mostly up to about 92 µM; nearly all actives have a fitted effect of over 45% in size. Put shortly: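 Multiplexed cytotoxicity read-out for the CAR antagonist screen: double-stable HepG2-CYP2B6-hCAR cells co-treated with 50 nM CITCO (final) and compound over 15 concentrations, incubated 23 hr, then assessed by CellTiter-Fluor fluorescence.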

Assay [20] has as its target Nuclear receptor subfamily 1 group I member 3 (Homo sapiens) (UniProt Q14994). In words: qHTS assay to identify small molecule antagonists of the constitutive androstane receptor (CAR) signaling pathway (AID 1224838). Also: nearly all actives have a fitted effect of over 40% in size. Put shortly:
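Compounds were titrated across 15 concentrations onto HepG2 cells double-stably expressing hCAR and a CYP2B6-2.2kb reporter, together with 50 nM CITCO (final). After 24 h at 37 C, luciferase activity was measured by luminescence.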

Records with an inconclusive call do not appear. Unmarked numbers belong to inactive results. Activity calls are given as the source filed them. Unless noted, calls follow the shape of the dose curve; as a rule, active = well fitted curve in the direction sought with a large enough effect in the repeat runs; inconclusive = weak or mixed curves; inactive = no such curve, though single readings can be large; an effect the other way counts as inactive or inconclusive.

Nuclear receptor subfamily 1 group I member 3 (Homo sapiens), sequence (Q14994 whole entry, looked up): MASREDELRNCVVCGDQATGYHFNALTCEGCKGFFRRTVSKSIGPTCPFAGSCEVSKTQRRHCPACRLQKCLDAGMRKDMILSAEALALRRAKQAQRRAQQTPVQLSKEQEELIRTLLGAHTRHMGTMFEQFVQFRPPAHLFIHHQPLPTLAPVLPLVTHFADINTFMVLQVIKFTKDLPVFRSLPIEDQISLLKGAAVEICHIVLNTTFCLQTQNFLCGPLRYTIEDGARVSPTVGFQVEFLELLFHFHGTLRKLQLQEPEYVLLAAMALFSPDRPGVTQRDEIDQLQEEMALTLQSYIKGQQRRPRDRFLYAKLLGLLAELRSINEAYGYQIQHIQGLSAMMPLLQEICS
Retinoic acid receptor RXR-alpha (Homo sapiens), sequence (P19793 whole entry, looked up): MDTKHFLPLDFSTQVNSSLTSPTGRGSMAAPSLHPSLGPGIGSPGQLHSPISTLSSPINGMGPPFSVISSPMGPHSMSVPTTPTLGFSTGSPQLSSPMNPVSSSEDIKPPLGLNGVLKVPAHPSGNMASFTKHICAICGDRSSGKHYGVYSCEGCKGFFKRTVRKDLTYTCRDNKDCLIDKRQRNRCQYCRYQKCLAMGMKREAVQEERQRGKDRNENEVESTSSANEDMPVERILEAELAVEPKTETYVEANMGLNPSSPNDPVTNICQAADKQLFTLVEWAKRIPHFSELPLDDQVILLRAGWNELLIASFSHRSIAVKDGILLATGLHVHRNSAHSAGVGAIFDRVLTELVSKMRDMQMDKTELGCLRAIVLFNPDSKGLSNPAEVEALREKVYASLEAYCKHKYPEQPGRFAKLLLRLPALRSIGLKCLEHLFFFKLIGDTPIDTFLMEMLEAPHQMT
Luciferin 4-monooxygenase (Photinus pyralis), sequence (P08659 whole entry, looked up): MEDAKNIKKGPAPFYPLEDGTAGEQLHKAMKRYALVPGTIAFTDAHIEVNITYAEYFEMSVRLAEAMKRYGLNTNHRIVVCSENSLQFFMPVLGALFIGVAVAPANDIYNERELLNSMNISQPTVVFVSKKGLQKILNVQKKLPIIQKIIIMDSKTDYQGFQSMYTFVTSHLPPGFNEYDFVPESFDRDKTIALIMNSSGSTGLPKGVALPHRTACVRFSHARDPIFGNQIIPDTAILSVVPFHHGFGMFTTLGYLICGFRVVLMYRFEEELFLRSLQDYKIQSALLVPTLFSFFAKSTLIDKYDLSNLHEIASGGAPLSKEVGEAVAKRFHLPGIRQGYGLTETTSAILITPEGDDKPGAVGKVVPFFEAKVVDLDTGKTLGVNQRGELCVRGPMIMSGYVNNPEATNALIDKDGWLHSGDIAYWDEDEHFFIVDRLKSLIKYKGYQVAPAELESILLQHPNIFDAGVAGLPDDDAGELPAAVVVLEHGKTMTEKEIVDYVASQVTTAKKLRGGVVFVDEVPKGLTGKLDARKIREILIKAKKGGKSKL

`CCCSSCCC`: the outcome in [1], in assay [2], in [3], in [4], in assay [5] and in assay [6] was inactive. Besides, the compound was classed as inactive in assay [7], in assay [8], in assay [9], in assay [10], in assay [12] and in [13]. Further, the outcome in [14], in [16], in assay [18] and in assay [19] was inactive. In addition, the Potency result in assay [11], in [15], in assay [17] and in [20] was “inactive” in each case.

In the case of `CCCCCCCCCOC(=O)CCCCC(=O)OCCCCCCC`, the compound was classed as inactive in [1], in assay [2], in assay [3], in assay [4], in assay [5] and in assay [6]. Also, the outcome in assay [7], in assay [8], in assay [9], in assay [10], in assay [12] and in assay [13] was inactive. Also, the call in assay [14], in assay [16], in assay [18] and in [19] was inactive. For the same compound, the Potency entry in assay [11], in [15], in assay [17] and in assay [20] was “inactive” throughout.

`O=C(CN1CCNCC1)NC1CCCCC1`: the compound was classed as inactive in [1], in assay [2], in [3], in assay [4], in assay [5] and in [6]. Further, the call in assay [7], in assay [8], in assay [9], in assay [10], in assay [12] and in [13] was inactive. Further, the outcome in assay [14], in [16], in assay [18] and in assay [19] was inactive. In addition, the Potency entry in assay [11], in [15], in assay [17] and in assay [20] was “inactive” in each case.

Regarding `CC(C)NC(=O)c1ccc(C=O)cc1`, the outcome in assay [1], in [2], in [3], in [4], in [5] and in assay [6] was inactive. Besides, the outcome in assay [7], in assay [8], in [9], in [10], in [12] and in assay [13] was inactive. Moreover, the compound was classed as inactive in [14], in assay [16], in assay [18] and in assay [19]. Further, the Potency entry in [11] and in assay [20] was “inactive” in each case. Besides, the figures for the Potency in [15] and in assay [17] were 26.6 µM (active) and 17.4 µM (active), respectively.

Consider `CC(C)Nc1ccccc1`, for which the compound was called inactive in assay [1], in assay [2], in assay [3], in assay [4], in assay [5] and in assay [6]. For the same compound, the compound was called inactive in assay [7], in assay [8], in assay [9], in assay [10], in [12] and in assay [13]. Also, the compound was called inactive in assay [14], in [18] and in [19]. The Potency result in assay [11], in assay [15], in assay [17] and in assay [20] was “inactive” in each case.

With `OC1(c2ccc(Cl)cc2)CCNCC1`, the result in assay [1], in assay [2], in [3], in assay [4], in assay [5] and in assay [6] was inactive. The call in assay [7], in assay [8], in [9], in [10], in [12] and in [13] was inactive. Moreover, the compound was called inactive in assay [14], in [16], in assay [18] and in [19]. In addition, the Potency result in assay [11], in assay [15], in assay [17] and in assay [20] was “inactive” each time.
